# Assay results from PubChem BioAssay.
# For some assays here: Results with a measured potency or affinity are listed apart. Calls of active or inactive are those of the source.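 Rule for the calls, unless noted: active = primary screen active and over 50% activation in each of two duplicate runs; inactive = the rest.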
# Experiments:
# [1] = system: TRPC4 beta (transient receptor potential cation channel C4), mouse; experiment: activators of mouse TRPC4 channel, confirmation, cell-based, Fluo4 calcium, HEK293 TRPC4beta/mu-opioid, duplicates, 10 µM (AID 2426;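 active = fluorescence ratio normalized to control raised more than 50% in primary screen plus both repeat runs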); settings: Fluo4 calcium fluorescence, at 10 µM; active compounds read high
# [2] = system: transient receptor potential cation channel C4 beta (TRPC4), mouse; experiment: activators of mouse TRPC4 channel, confirmation, cell-based, second round, Fluo4, HEK293 TRPC4beta/mu-opioid, 1 µM (AID 2461); settings: Fluo4 calcium fluorescence, at 1 µM; active compounds read high
# [3] = system: TRPC4 (transient receptor potential cation channel C4 beta), mouse; experiment: positive allosteric modulators of mouse TRPC4, confirmation, cell-based, second round, Fluo-4, HEK293 TRPC4beta/mu-opioid, 1 µM (AID 2554;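 active = primary screen hit whose fluorescence ratio, in both repeats, exceeds the weak agonist control mean by 3 SD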); settings: DAMGO EC20, Fluo-4 calcium flux, at 1 µM; active compounds read high
# [4] = system: TRPC4 beta (transient receptor potential cation channel C4), mouse; experiment: positive allosteric modulators of mouse TRPC4, confirmation, cell-based, Fluo-4, HEK293 TRPC4beta/mu-opioid (AID 2555;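 active = primary screen hit whose calcium fluorescence ratio, in both repeats, exceeds the weak agonist control mean by 3 SD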); settings: DAMGO EC20, Fluo-4 calcium flux, at 10 µM; active compounds read high
# [5] = target: Short transient receptor potential channel 4 (Mus musculus) (UniProt Q9QUQ5); experiment: inhibitors of mouse TRPC4 channel, confirmation, cell-based, Fluo4, HEK293 TRPC4beta/mu-opioid (AID 2636;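 active = calcium signal cut by more than 3 SD below the full-agonist control yet still positive, in both repeats and the earlier primary screen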); settings: DAMGO, Fluo4 calcium flux, at 10 µM; active compounds read high
# [6] = target: Short transient receptor potential channel 4 (Mus musculus) (UniProt Q9QUQ5); experiment: inhibitors of mouse TRPC4 channel, confirmation, cell-based, second round, Fluo4, HEK293 TRPC4beta/mu-opioid, 1 µM (AID 2637;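 active = calcium signal ratio cut to more than 3 SD under the fully stimulated control mean yet still positive, in both repeats and the primary screen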); settings: Fluo4 calcium flux, DAMGO, at 1 µM; active compounds read high
# [7] = target: Short transient receptor potential channel 4 (Mus musculus) (UniProt Q9QUQ5); experiment: mouse TRPC4 channel activators, dose response, cell-based, HEK293 TRPC4/mu-opioid, Fluo-4 calcium (AID 434937;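 active = primary screen activator hit with a dose response curve and TRPC4 channel activation at any tested dose; inactive = no activation, no dose response, or not a primary hit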)
# [8] = target: Short transient receptor potential channel 4 (Mus musculus) (UniProt Q9QUQ5); experiment: TRPC4 positive allosteric modulators, dose response, cell-based, HEK293 TRPC4/mu-opioid, Fluo-4 calcium, EC20 DAMGO (AID 434941;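 active = earlier screen potentiator hit that boosts the TRPC4 ion channel at some dose, with a dose response; inactive = no potentiation, no dose response, or not a prior hit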;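 note: calcium entry triggered by an EC20 dose of DAMGO at the co-expressed mu-opioid receptor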)
# [9] = target: Short transient receptor potential channel 4 (Mus musculus) (UniProt Q9QUQ5); experiment: mouse TRPC4 channel inhibitors, dose response, cell-based, HEK293 TRPC4/mu-opioid, Fluo-4 calcium (AID 434942;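 active = primary screen inhibitor hit that blocks the TRPC4 channel at some tested dose, yielding a dose curve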)
# [10] = target: Short transient receptor potential channel 6 (Mus musculus) (UniProt Q61143); experiment: inhibition of mouse TRPC6 channel, confirmation, selectivity assay for TRPC4 inhibitor project, cell-based, HEK293, membrane potential dye, duplicate (AID 434948;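 active = active in primary screen and both duplicates, each dropping signal beyond three positive-control SD with fluorescence still positive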); settings: HEK293 TRPC6, membrane potential dye fluorescence, at 10 µM, stimulated with maximal-effect acetylcholine; active compounds read high
# [11] = target: Short transient receptor potential channel 6 (Mus musculus) (UniProt Q61143); experiment: activation of mouse TRPC6 channel, confirmation, selectivity assay for TRPC4 activator project, cell-based, HEK293, membrane potential dye, duplicate (AID 434950;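 active = membrane potential signal rise above negative control mean plus 3 SD in both duplicates, also active in the earlier TRPC4 screen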); settings: HEK293 TRPC6, membrane potential fluorescence, at 10 µM; active compounds read high
# [12] = target: Short transient receptor potential channel 6 (Mus musculus) (UniProt Q61143); experiment: TRPC6 potentiation by TRPC4 potentiator hits, confirmation, selectivity assay for TRPC4 potentiator project, HEK293 cells, membrane potential dye, duplicate (AID 434952;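 active = compound raising the membrane signal above positive-control mean plus 3 SD in both repeats, and a primary screen hit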); settings: HEK293 TRPC6, membrane potential dye fluorescence, at 10 µM, maximal acetylcholine added after compound; active compounds read high
# [13] = target: Short transient receptor potential channel 4 (Mus musculus) (UniProt Q9QUQ5); experiment: calcium flux activators in TRPC4/5HT1a cells, counter-screen for TRPC4 activator project, cell-based, second counter screen, HEK293 TRPC4/5HT1a, Fluo-4 (AID 434977;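 active = calcium signal rise above buffer-control mean plus 5 SD in both duplicates, and also a hit in the primary screen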;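 for activation: plate controls were assay buffer for no effect and maximal serotonin response for full effect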); settings: Fluo-4 calcium flux, at 10 µM; active compounds read high
# [14] = calcium flux inhibitors in TRPC4/5HT1a cells, confirmation, counter-screen for TRPC4 inhibitor project, cell-based, second counter screen, HEK293 TRPC4/5HT1a, Fluo-4 (AID 434978;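 active = primary screen active whose calcium signal fell more than 3 SD beyond the full-serotonin control mean in both duplicate plates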;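 note: serotonin given first at submaximal then at maximal dose after compound preincubation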); settings: Fluo-4 calcium flux, at 10 µM, serotonin added to trigger calcium flux; active compounds read high
# [15] = system: TRPC4 (mouse), co-expressed with 5HT1a in HEK293; experiment: calcium flux potentiators in TRPC4/5HT1a cells, confirmation, counter-screen for TRPC4 potentiator project, cell-based, second counter screen, HEK293 TRPC4/5HT1a, Fluo-4 (AID 434979;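 active = signal rise over 3 SD above mean of control wells given weak agonist, in both repeats and first screen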); settings: Fluo-4 calcium flux, at 10 µM, serotonin added at its EC20 dose; active compounds read high
# [16] = calcium flux activation in mu-opioid HEK293 cells, confirmation, counter-screen for TRPC4 activator project, cell-based, HEK293 mu-opioid receptor line (AID 449723;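 active = hit in primary screen, with calcium signal over 5 SD above buffer well mean in both duplicates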;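 note: counter screen cells carry the mu-opioid receptor alone and lack TRPC4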); settings: Fluo-4 calcium fluorescence, at 10 µM; active compounds read high
# [17] = calcium flux enhancement in mu-opioid HEK293 cells, confirmation, counter-screen for TRPC4 allosteric potentiator project, cell-based, HEK293 mu-opioid receptor line (AID 449724;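 active = calcium signal rise more than 3 SD above the low-dose agonist control mean, in both duplicate plates and the primary screen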); settings: Fluo-4 calcium flux, at 10 µM, compound added before EC20 DAMGO stimulus; active compounds read high
# Chain of Short transient receptor potential channel 4 (Mus musculus) (Q9QUQ5 whole entry, looked up): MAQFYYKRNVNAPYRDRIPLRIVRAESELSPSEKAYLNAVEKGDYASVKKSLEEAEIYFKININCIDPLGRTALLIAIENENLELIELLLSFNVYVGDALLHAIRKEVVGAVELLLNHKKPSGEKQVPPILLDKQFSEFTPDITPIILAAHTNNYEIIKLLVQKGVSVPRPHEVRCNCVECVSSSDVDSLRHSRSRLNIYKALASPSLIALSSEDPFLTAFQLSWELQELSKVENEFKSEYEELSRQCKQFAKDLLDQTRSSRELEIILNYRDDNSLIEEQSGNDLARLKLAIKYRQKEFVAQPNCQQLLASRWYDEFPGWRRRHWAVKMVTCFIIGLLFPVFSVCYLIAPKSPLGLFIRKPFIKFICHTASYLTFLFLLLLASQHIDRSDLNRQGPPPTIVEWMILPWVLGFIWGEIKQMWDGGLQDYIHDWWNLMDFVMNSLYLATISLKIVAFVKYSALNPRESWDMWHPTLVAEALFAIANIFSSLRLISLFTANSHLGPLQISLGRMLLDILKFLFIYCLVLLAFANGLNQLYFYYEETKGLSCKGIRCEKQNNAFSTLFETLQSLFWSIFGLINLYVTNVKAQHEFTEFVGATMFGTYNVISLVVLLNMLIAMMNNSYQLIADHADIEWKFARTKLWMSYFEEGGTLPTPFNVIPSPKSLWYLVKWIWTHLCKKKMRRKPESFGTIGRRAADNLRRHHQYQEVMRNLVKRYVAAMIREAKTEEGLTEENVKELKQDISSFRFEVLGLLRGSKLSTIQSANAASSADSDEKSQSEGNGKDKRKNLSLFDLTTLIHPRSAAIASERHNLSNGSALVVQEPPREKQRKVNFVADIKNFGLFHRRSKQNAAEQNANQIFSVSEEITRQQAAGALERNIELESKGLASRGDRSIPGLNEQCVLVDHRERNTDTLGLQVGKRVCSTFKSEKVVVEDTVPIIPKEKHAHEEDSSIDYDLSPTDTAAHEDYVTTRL
# Chain of Short transient receptor potential channel 6 (Mus musculus) (Q61143 whole entry, looked up): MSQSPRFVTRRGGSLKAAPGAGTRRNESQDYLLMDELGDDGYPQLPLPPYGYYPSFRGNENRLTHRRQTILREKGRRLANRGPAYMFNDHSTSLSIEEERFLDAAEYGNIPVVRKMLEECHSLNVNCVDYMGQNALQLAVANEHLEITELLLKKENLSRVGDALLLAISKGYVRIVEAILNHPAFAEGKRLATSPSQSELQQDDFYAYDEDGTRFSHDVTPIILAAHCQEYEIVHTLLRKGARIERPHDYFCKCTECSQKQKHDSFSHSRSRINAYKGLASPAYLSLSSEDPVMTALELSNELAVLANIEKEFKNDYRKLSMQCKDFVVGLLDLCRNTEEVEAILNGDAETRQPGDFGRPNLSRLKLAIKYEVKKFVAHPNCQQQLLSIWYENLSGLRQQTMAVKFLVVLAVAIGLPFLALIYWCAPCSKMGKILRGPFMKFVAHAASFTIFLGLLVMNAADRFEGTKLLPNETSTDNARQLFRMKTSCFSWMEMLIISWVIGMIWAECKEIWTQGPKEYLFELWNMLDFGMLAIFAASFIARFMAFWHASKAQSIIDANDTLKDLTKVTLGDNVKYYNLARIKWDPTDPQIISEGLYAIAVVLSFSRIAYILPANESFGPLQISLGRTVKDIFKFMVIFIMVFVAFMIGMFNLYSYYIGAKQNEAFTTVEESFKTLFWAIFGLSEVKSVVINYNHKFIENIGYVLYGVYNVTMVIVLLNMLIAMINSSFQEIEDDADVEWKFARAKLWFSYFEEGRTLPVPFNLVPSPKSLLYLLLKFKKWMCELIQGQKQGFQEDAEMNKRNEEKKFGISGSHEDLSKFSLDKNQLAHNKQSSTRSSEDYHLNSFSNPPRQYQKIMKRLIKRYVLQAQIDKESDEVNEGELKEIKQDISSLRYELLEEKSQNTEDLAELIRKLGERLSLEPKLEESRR
compound,measurement,setting,value
NS(=O)(=O)c1ccc(NN=C2CCN(Cc3ccccc3)CC2)c([N+](=O)[O-])c1,outcome,[1],inactive
same,outcome,[2],inactive
same,outcome,[3],inactive
same,outcome,[4],inactive
same,outcome,[5],inactive
same,outcome,[6],inactive
same,outcome,[7],inactive
same,outcome,[8],inactive
same,outcome,[9],inactive
same,outcome,[10],inactive
same,outcome,[11],inactive
same,outcome,[12],inactive
same,outcome,[13],inactive
same,outcome,[14],inactive
same,potentiation,[15],16.3% (active)
same,outcome,[16],inactive
same,outcome,[17],inactive
CC(C)(C)NCc1cc(Cl)ccc1OCc1cccs1,outcome,[1],inactive
same,outcome,[2],inactive
same,outcome,[3],inactive
same,outcome,[4],inactive
same,outcome,[5],inactive
same,outcome,[6],inactive
same,outcome,[7],inactive
same,outcome,[8],inactive
same,outcome,[9],inactive
same,outcome,[10],inactive
same,outcome,[11],inactive
same,outcome,[12],inactive
same,outcome,[13],inactive
same,outcome,[14],inactive
same,outcome,[15],inactive
same,outcome,[16],inactive
same,outcome,[17],inactive
CC(=O)c1ccc(N2CCN(C(=O)C3CCN(S(=O)(=O)c4ccc5c(c4)CC(C)N5C(=O)C4CC4)CC3)CC2)cc1 (centres undefined),outcome,[1],inactive
same,outcome,[2],inactive
same,outcome,[3],inactive
same,potentiation,[4],9% (active)
same,outcome,[5],inactive
same,outcome,[6],inactive
same,outcome,[7],inactive
same,outcome,[8],inactive
same,outcome,[9],inactive
same,outcome,[10],inactive
same,outcome,[11],inactive
same,outcome,[12],inactive
same,outcome,[13],inactive
same,outcome,[14],inactive
same,potentiation,[15],14.8% (active)
same,outcome,[16],inactive
same,outcome,[17],inactive
CCOC(=O)c1cn(Cc2ccccc2)c(C(=O)OC(C)(C)C)c1O,outcome,[1],inactive
same,outcome,[2],inactive
same,outcome,[3],inactive
same,outcome,[4],inactive
same,outcome,[5],inactive
same,outcome,[6],inactive
same,outcome,[7],inactive
same,outcome,[8],inactive
same,outcome,[9],inactive
same,outcome,[10],inactive
same,outcome,[11],inactive
same,outcome,[12],inactive
same,activation,[13],54.1% (active)
same,outcome,[14],inactive
same,outcome,[15],inactive
same,activation,[16],21.1% (active)
same,outcome,[17],inactive
Cc1nnc(Sc2cc(NCCCO)c([N+](=O)[O-])c3nonc23)s1,outcome,[1],inactive
same,outcome,[2],inactive
same,outcome,[3],inactive
same,outcome,[4],inactive
same,inhibition,[5],84% (active)
same,outcome,[6],inactive
same,outcome,[7],inactive
same,outcome,[8],inactive
same,outcome,[9],inactive
same,outcome,[10],inactive
same,outcome,[11],inactive
same,outcome,[12],inactive
same,outcome,[13],inactive
same,outcome,[14],inactive
same,outcome,[15],inactive
same,outcome,[16],inactive
same,outcome,[17],inactive
CCOC(=O)C(CCCCCOc1ccc([N+](=O)[O-])cc1)C(=O)OCC,outcome,[1],inactive
same,outcome,[2],inactive
same,outcome,[3],inactive
same,potentiation,[4],10% (active)
same,outcome,[5],inactive
same,outcome,[6],inactive
same,outcome,[7],inactive
same,outcome,[8],inactive
same,outcome,[9],inactive
same,outcome,[10],inactive
same,outcome,[11],inactive
same,outcome,[12],inactive
same,outcome,[13],inactive
same,outcome,[14],inactive
same,outcome,[15],inactive
same,outcome,[16],inactive
same,outcome,[17],inactive
CCN(CC)CCOC(=O)c1cccc(Br)c1,outcome,[1],inactive
same,outcome,[2],inactive
same,potentiation,[3],14% (active)
same,potentiation,[4],12% (active)
same,outcome,[5],inactive
same,outcome,[6],inactive
same,outcome,[7],inactive
same,outcome,[8],inactive
same,outcome,[9],inactive
same,outcome,[10],inactive
same,outcome,[11],inactive
same,outcome,[12],inactive
same,outcome,[13],inactive
same,outcome,[14],inactive
same,potentiation,[15],8.39% (active)
same,outcome,[16],inactive
same,outcome,[17],inactive
